Measured values from PubChem BioAssay (NCI).
This is part of a sample that, as a whole, favours compounds with a hit. Of some 83,000 tested, about 20% had one in any assay.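 Compound tested at a single concentration for 48 hours in 96-well plates; a percent growth value below 10 was scored as active.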 Values without a mark were called inactive. Active and inactive are the calls of the source.

Key:
Test in all cases: NCI-60 one-dose screen, 48 h (100 = growth as untreated, 0 = no growth, -100 = all killed)
Conditions in all cases: 10 µM
[1] = tested on: DU-145 prostate
[2] = tested on: K-562 leukemia
[3] = tested on: MALME-3M melanoma
[4] = tested on: MDA-MB-231 breast
[5] = tested on: RXF 393 renal
[6] = tested on: SF-268 CNS
[7] = tested on: SF-295 CNS
[8] = tested on: SF-539 CNS
[9] = tested on: M14 melanoma
[10] = tested on: HCT-15 colon
[11] = tested on: HT29 colon
[12] = tested on: SNB-75 CNS
[13] = tested on: SNB-19 CNS
[14] = tested on: U251 CNS
[15] = tested on: PC-3 prostate
[16] = tested on: SK-MEL-5 melanoma
[17] = tested on: UACC-62 melanoma
[18] = tested on: LOX IMVI melanoma
[19] = tested on: SK-MEL-28 melanoma

SMILES	growth [1]	growth [2]	growth [3]	growth [4]	growth [5]	growth [6]	growth [7]	growth [8]	growth [9]	growth [10]	growth [11]	growth [12]	growth [13]	growth [14]	growth [15]	growth [16]	growth [17]	growth [18]	growth [19]
COc1cc(C(=O)N2CCN(c3cc4c(cc3F)c(=O)c(C(=O)NO)cn4C3CC3)CC2)cc(OC)c1OC	104%	103%	105%	98.8%	104%	98%	103%	101%	103%	106%	105%	96.3%	100%	98.1%	93.6%	101%	95%	94.1%	108%
CC(=O)N[C@H](C(=O)N[C@@H](CCCNC(=N)N)C(=O)N[C@@H](CCCCN)C(=O)N[C@@H](CCCNC(=N)N)C(=O)N[C@]1(C)CCCCCC/C=C\CCC[C@@](C)(C(=O)N[C@@H](CCCNC(=N)N)C(=O)N[C@@H](CCC(=O)O)C(=O)N[C@@H](CC(C)C)C(=O)N[C@H](C(=O)N[C@@H](CCC(=O)O)C(N)=O)C(C)C)NC(=O)[C@H](CCC(N)=O)NC(=O)[C@H](CC(C)C)NC(=O)[C@H](CC(C)C)NC(=O)[C@H](CCCNC(=N)N)NC(=O)[C@H](CCCNC(=N)N)NC(=O)[C@H](CC(C)C)NC1=O)C(C)C	-72.7% (active)	-18.8% (active)	-28.7% (active)	-39.5% (active)	-51.5% (active)	-51.5% (active)	14.3%	-47% (active)	-41.9% (active)	-10.8% (active)	15.7%	2.79% (active)	6.45% (active)	-40.9% (active)	-4.64% (active)	-68.8% (active)	-43.3% (active)	29.4%	-29.7% (active)
COc1cc(-c2csc(NC(=O)Nc3cc(C(F)(F)F)cc(C(F)(F)F)c3)n2)cc(OC)c1OC	20.3%	17.5%	6.56% (active)	14.4%	47%	32.7%	-10.4% (active)	23%	21.9%	11.8%	7.94% (active)	34.1%	25.3%	9.2% (active)	4.29% (active)	-4.49% (active)	18.7%	6.63% (active)	17.6%
CCn1c(SCc2ccc(C)cc2)nnc1-c1nn(-c2ccc(Cl)cc2Cl)c(-c2ccc(Cl)cc2)c1C	23.4%	8.88% (active)	7.8% (active)	5.05% (active)	8.71% (active)	22.8%	9.65% (active)	19.8%	12.3%	11.6%	2.65% (active)	23.3%	22.1%	14.4%	5.63% (active)	-92.3% (active)	21.2%	7.19% (active)	30.3%
CC(=O)N[C@H](C(=O)N[C@@H](CCCNC(=N)N)C(=O)N[C@@H](CCCCN)C(=O)N[C@@H](CCCNC(=N)N)C(=O)N[C@]1(C)CCC/C=C\CCC[C@@](C)(C(=O)N[C@@H](CC(C)C)C(=O)N[C@@H](CC(C)C)C(=O)N[C@@H](CCC(N)=O)C(=O)N[C@@H](CCC(=O)O)C(=O)N[C@@H](CCCNC(=N)N)C(=O)N[C@@H](CCC(=O)O)C(=O)N[C@@H](CC(C)C)C(=O)N[C@H](C(=O)N[C@@H](CCC(=O)O)C(N)=O)C(C)C)NC(=O)[C@H](CCCNC(=N)N)NC(=O)[C@H](CC(C)C)NC1=O)C(C)C	99.7%	104%	137%	108%	119%	101%	106%	102%	107%	109%	95.3%	119%	105%	100%	104%	102%	105%	105%	111%
COc1cc(C(=O)/C(C)=C/c2c[nH]c3ccccc23)cc(OC)c1OC	2.39% (active)	14.3%	68.1%	16.1%	46.2%	26.8%	12.4%	-3.72% (active)	-1.18% (active)	9.94% (active)	5.62% (active)	36.3%	34%	18.1%	19.8%	-36.4% (active)	40.2%	17.8%	66.2%
N#Cc1c(-c2ccc(Cl)cc2)csc1NC(=O)Nc1ccc(Cl)c(C(F)(F)F)c1	5.84% (active)	9.03% (active)	-26.7% (active)	2.12% (active)	33.7%	27.8%	-27.2% (active)	31.5%	8.06% (active)	4.52% (active)	1.62% (active)	36.5%	31.6%	2.57% (active)	1.89% (active)	-24.2% (active)	16.2%	11.7%	28.4%
COc1cc2c3c(n([C@@H]4CCOC4)c(=O)c2cc1OC)-c1cc2c(cc1C3=O)OCO2	24.2%	55%	75.6%	91%	52.4%	35%	1.17% (active)	-3.51% (active)	16.5%	60.5%	42.9%	38%	30.1%	13.4%		14.2%	3.12% (active)	9.49% (active)	73.2%
N#Cc1c(N)nc(-c2cc(F)cc(C(F)(F)F)c2)nc1-c1ccccc1F	61%	56.7%	33.2%	21.3%	37.4%	55.3%	35.2%	52.1%	63.1%	67.4%	39.7%	13.6%	46.5%	19.5%	81.4%	93.6%	84%	54%	75.9%
CCOC(=O)c1sc2ncnc(Nc3ccc4c(cnn4C(=O)Nc4ccccc4)c3)c2c1C	64.6%	91.6%	32.7%	37.2%	55.4%	66.2%	98.3%	19.2%	63.7%	72.6%	40.7%	10.7%	85.8%	53%		31.1%	59.7%	36.4%	72.7%
O=C(O)c1ccc(-n2cc(CNc3ccc(Oc4ccccc4)cc3)c(-c3ccccc3)n2)cc1	99.8%	78.3%	88.6%	92%	86.9%	90.2%	72.1%	90.6%	97.2%	72.9%	102%	81.6%	87.7%	83.3%	96%	96.8%	83.4%	90.4%	86.8%
COc1cc2ncnc(NC3CCC(O)CC3)c2cc1OC (stereo unspecified)	102%	58.2%	103%	93.7%	102%	101%	94.9%	95.4%	98.8%	101%	90%	91.9%	97.4%	90.2%	87.7%	98.6%	97.1%	95.3%	108%
Cc1ccc(/C=C/C(=O)C(=O)/C=C/c2ccc(C)cc2)cc1	112%	95.2%	96.8%	106%	117%	108%	101%	96.2%	95.2%	95.5%	91.4%	90.4%	103%	93%	92.2%		96.7%	89.3%	108%
CNC(=O)c1cn(C2CC2)c2cc(N3CCN(C(=O)c4cc(OC)c(OC)c(OC)c4)CC3)c(F)cc2c1=O	104%	104%	103%	98.2%	112%	96.8%	98%	98.9%	109%	100%	99.2%	96%	96.4%	96.3%	89.9%	98.3%	96.5%	94.7%	105%
CCCCCCCCCCCCCCCCCC[n+]1ccc2c(C)c3c(c(C)c2c1)c1cc(O)ccc1n3CC	40.4%	9.4% (active)	-55.2% (active)	19%	-7.68% (active)	4.77% (active)	-1.22% (active)	-21.2% (active)	-2.39% (active)	48.8%	17.2%	24.5%	5.25% (active)	-34.9% (active)		-94.2% (active)	-11.8% (active)	20.6%	7.4% (active)
